Reference: PubChem BioAssay AID493169 (National Center for Advancing Translational Sciences (NCATS), 2011)
Inconclusive results are not listed. A number with no mark means an inactive call. Active and inactive are the calls of the source. Calls come from the whole dose curve; as a rule, active = well fitted inhibition curve with a large enough effect; inconclusive = small, poorly fitted or top-dose-only effect; inactive = flat fitted curve, though single readings scatter.

Experiment: CHOP2 Reporter Counterscreen Assay for Inhibitors of Ubiquitin-specific Protease USP2a;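 note: activated enterokinase alone at 50 pM in a cell-free format rather than USP2a or CHOP2; nearly all actives have a fitted effect of over 55% in size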
Conditions: purified enterokinase, fluorogenic substrate, 485/531 nm; series mostly up to 38.3 µM; activity change, negative = inhibition: at the top concentration
Outline: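 Fluorescence (485/531 nm) read 10 min after adding 25nM reporter substrate to 50 pM activated EK preincubated 30 min RT with compound; Tris pH 8.0/CaCl2/CHAPS buffer. Data normalized to buffer-alone inhibition; concentration-response curves fitted.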
% is set by controls: 0 for no effect and ±100 for the full control effect; potency is the fitted concentration of half-maximal effect.

Row | SMILES | activity change, negative = inhibition [%] | Potency
1 | CS(=O)(=O)c1nc(-c2ccc(Br)cc2)cc(-c2ccccc2)c1C#N | 0.429 | –
2 | COc1ccc(S(=O)(=O)N2CCCCC2)cc1NC(=O)Cc1c[nH]c2ccccc12 | -6.03 | –
3 | COC(=O)c1c(O)c2c([nH]c1=O)CCCC2 | 3.84 | –
4 | O=C(CC(C(=O)O)C1CCCO1)NCCc1ccc2c(c1)OCO2 (stereo not given) | -1.81 | –
5 | Cc1ccc(C=Nc2ccccc2C(N)=O)cc1 | 3.57 | –
6 | N#CC(c1ccccc1)c1ccc(C(=O)c2ccc(F)cc2)cc1 (stereo not given) | -2.54 | –
7 | CCCSCCCNC(=O)CC1Oc2ccccc2NC1=O (stereo not given) | -2.32 | –
8 | COC(=O)[C@@]12CCCCN1[C@H](c1ccc(-c3ccc(Cl)c(Cl)c3)cc1)[C@H]1C(=O)N(C)C(=O)[C@H]12 | -3.03 | –
9 | O=C1Nc2ccc(S(=O)(=O)N3CCCCCC3)c3cccc1c23 | -0.53 | –
10 | CN(C)c1ccc(-c2ccccc2)nn1 | 2.68 | –
11 | COCc1cc(C)nc(OCC(=O)N/N=C\c2cc(C)n(-c3cccc(C(F)(F)F)c3)c2C)c1C#N | -0.186 | –
12 | O=C(CSc1nnc(SCc2ccccc2)s1)N/N=C/C=C/c1ccco1 | – | 2.51 µM (active)
13 | O=C(NCCOC(=O)c1ccccc1C(=O)OCCNC(=O)c1cccnc1)c1cccnc1 | -0.228 | –
14 | C[C@H](CO)N1C[C@H](C)[C@@H](CN(C)S(=O)(=O)c2ccc(Cl)cc2)Oc2ccc(NS(=O)(=O)c3ccccc3)cc2CC1=O | 1.05 | –
15 | Cc1ccc2oc(=O)c3cnn(CC(=O)NCCCOC(C)C)c3c2c1 | -0.662 | –
16 | Cc1sc2nc(CN3CCN(c4ccc(O)cc4)CC3)[nH]c(=O)c2c1C | 0.0748 | –
17 | O=C(Oc1ccccc1C(=O)Nc1ccccc1)c1ccccc1Br | -2.06 | –
18 | Cc1ccccc1NC(=O)CSc1nnc(-c2ccco2)c(-c2ccco2)n1 | 8.04 | –
19 | COc1ccccc1N1CCN(c2cc(C)nc3nc(C)nn23)CC1 | 2.05 | –
20 | O=C(Nc1ccccc1)c1cc(Cl)nc2ccccc12 | 2.73 | –

Row | SMILES | activity change, negative = inhibition [%] | Potency
21 | Cc1cccc2c1N(CCCOc1ccc(C(C)(C)C)cc1)C(=O)C2=O | -1.62 | –
22 | CCn1c(=O)c(C(=O)Nc2ccccc2S(N)(=O)=O)c(O)c2ccccc21 | – | 11.2 µM (active)
23 | Cc1cc(/C=C2\C(=N)N3N=C(c4ccco4)SC3=NC2=O)c(C)n1Cc1ccccc1 | – | 7.08 µM (active)
24 | O=C(O)CP(=O)(c1ccccc1)c1ccccc1 | -0.61 | –
25 | CC(C)OCCCNC(=O)c1c(N)n(/N=C/c2ccccn2)c2nc3ccccc3nc12 | -2.23 | –
26 | O=S(=O)(c1ccccc1)N(CC1CO1)c1cc(Cl)ccc1Cl (stereo not given) | 2.84 | –
27 | C/C(=N/NC(=O)c1cc2ccccc2cc1O)C1C(=O)c2ccccc2C1=O | -9.31 | –
28 | CCOC(=O)CN1C(=O)S/C(=C/c2ccc(O)c([N+](=O)[O-])c2)C1=O | -6.49 | –
29 | Cc1ccc(S(=O)(=O)Nc2ccc(N3CCOCC3)cc2)cc1 | 1.6 | –
30 | Cc1ccc(C(=O)N(C)CC(=O)Nc2cccc(C)c2C)o1 | 7.01 | –
31 | O=C(CN1CCC(O)CC1)N1c2ccccc2C=Cc2ccccc21 | 4.57 | –
32 | CSCCC(NC(=O)c1cc(C(C)(C)C)oc1C)C(=O)O (stereo not given) | 2.06 | –
33 | CC(C)(C)[C@H]1COC(=O)[C@@H](Cc2ccc(F)cc2)C/C=C\C[C@@H](CC(=O)N[C@@H](CO)Cc2ccccc2)C(=O)N1 | 6.11 | –
34 | N=C1/C(=C\c2ccc(-c3cccc(Cl)c3)o2)C(=O)N=C2SC=C(c3ccccc3)N12 | -29.9 | –
35 | CN(C)c1cccc(C(=O)NNC(=O)C23CC4CC(CC(C4)C2)C3)c1 | -0.132 | –
36 | COc1ccc2[nH]c(=O)c(CN(C)C(=O)C3CCCCC3)cc2c1 | -2.09 | –
37 | CC[C@]12c3[nH]c4cc(-c5ccco5)ccc4c3CCN1C(=O)[C@@H](CC(=O)NC/C=C(\C)CCC=C(C)C)C[C@@H]2C(=O)N1CCN(C(=O)C2CC2)CC1 | 3.79 | –
38 | O=C(Nc1cccc(S(=O)(=O)NC2=NCCC2)c1)c1cc(-c2ccco2)nc2ccccc12 | – | 1.78 µM (active)
39 | Cc1ccc(N2CCN(C(=O)CCc3nc4ccccc4[nH]3)CC2)c(C)c1 | 3.76 | –
40 | CC(C)CC(c1nnnn1CC1CCCO1)N1CCN(c2nc3ccccc3s2)CC1 (stereo not given) | -3.48 | –
